Reference: PubChem BioAssay (NCI)
The panel holds about 83,000 compounds, 20% with a hit somewhere; the sample as a whole holds those more often.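 In brief: 96-well plates, 48 h treatment, single concentration, percent growth endpoint.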 A number with no mark means an inactive call. Calls of active or inactive are those of the source. The calls were made as follows: active = growth percent below 10; inactive = the rest.

How the values were obtained:
Assay in all cases: NCI-60 one-dose screen, 48 h (100 = growth as untreated, 0 = no growth, -100 = all killed)
Settings in all cases: 10 µM unless noted
[1] = system: DU-145 prostate
[2] = system: K-562 leukemia
[3] = system: MALME-3M melanoma
[4] = system: MDA-MB-231 breast
[5] = system: RXF 393 renal
[6] = system: SF-268 CNS
[7] = system: SF-295 CNS
[8] = system: SF-539 CNS
[9] = system: UACC-257 melanoma
[10] = system: M14 melanoma

Compound	growth [1]	growth [2]	growth [3]	growth [4]	growth [5]	growth [6]	growth [7]	growth [8]	growth [9]	growth [10]
CCOC(=O)c1cc2c(n1C)-c1nc(NC(C)=O)sc1CCC2	94.3%	96.6%	108%	55.1%	83.1%	77.4%	84.1%	83.2%	67.8%	89.1%
Clc1cc(Cl)c(Cl)c(-c2nnc(SCc3ccncc3Br)o2)c1	99.9%	69.5%	100%	93.3%	128%	97.8%	95.2%	90.9%	103%	97.9%
C1CCC([PH+](C2CCCCC2)C2CCCCC2[PH+](C2CCCCC2)C2CCCCC2)CC1.[Au].[CH-]1CCCCC1C1CCCC[N-]1 (stereo not given)	-52.8% (active)	-0.185% (active)	-44.3% (active)	-27.6% (active)	-92.4% (active)	-55% (active)	-42.9% (active)	-90.4% (active)	-53.8% (active)	-41.3% (active)
N#CC1=C(c2ccccc2)Nc2c(c(-c3ccc(Cl)cc3)nn2-c2ccccc2)C12C(=O)Nc1ccc(Cl)cc12 (stereo not given)	86.1%	65.9%	86.4%	58.8%	49.8%	55.3%	56.5%	85.2%	73%	72.7%
Cc1[nH]c(=O)[nH]c(=O)c1Br	125%	98.3%	119%	99.3%	115%	95.2%	98.4%	114%	88.1%	107%
O=S(=O)(Nc1ccc(Cl)c(C(F)(F)F)c1)c1ccc(-c2cnc(C3CC3)o2)cc1	15.5%	5.12% (active)	28.7%	15.6%	8.55% (active)	13.7%	22.2%	-35.8% (active)	-0.635% (active)	10.9%
Cc1cc(C)c2c(c1)N(C)c1ncnc(-n3cnc4cc(C)ccc43)c1CC2C (stereo not given)	14.2%	7.57% (active)	45.2%	36.8%	-24.8% (active)	40.4%	1.91% (active)	6.25% (active)	45.3%	5.2% (active)
CCCNc1nc2ccccc2c2c1S(=O)(=O)c1ccc(Cl)cc1C2=O	19.4%	8.48% (active)	21.9%	-0.717% (active)	12%	20.4%	15.8%	6.35% (active)	17.8%	5.71% (active)
CCOC(=O)c1c(NC(=O)c2cccc(C(F)(F)F)c2)sc2c(CN(C)C)c(O)ccc12	72.5%	2.41% (active)	-38.5% (active)	58.9%	38.4%	84.7%	96.2%	49.3%	-10.5% (active)	-57.8% (active)
O=C(O)c1cn(C2CC2)c2cc(N3CCN(Cc4ccc5ccccc5c4O)CC3)c(F)cc2c1=O	11.2%	62%	13.9%	48.4%	-23.2% (active)	57.1%	44.2%	-4.68% (active)	38.5%	48%
COc1c(B(O)O)cccc1-c1cc(C)c2c(ccc3[nH]ncc32)n1	80.8%	99.4%	179%	22.1%	7.05% (active)	62.7%	87.8%	25.2%	126%	131%
C#CCOc1cccc(Nc2ncnc3cc(NC(=O)C=C)ccc23)c1	5.4% (active)	5.87% (active)	33.9%	20.5%	-17% (active)	27.6%	45%	0.0579% (active)	25.3%	13%
CN(C)c1ccc(-c2c(C#N)c(N)nn2C(=O)c2ccc(NC(=O)c3ccccn3)cc2)cc1	102%	66.9%	110%	108%	117%	94.1%	99%	92%	112%	84.1%
